According to PubChem BioAssay:
Values joined by “and” are separate entries in the source; they are usually repeats but may differ in a detail not shown here. Equal entries are not always repeated. Active and inactive are the calls of the source.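 Rule for the calls, unless noted: active = mean z-score across replicates of 1.96 or higher in either the MELAS or the Rieske mutant cell line; inactive = the rest.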

Key:
[1] = P. berghei load reduction in hepatocytes – cell-based, HepG2, luciferase luminescence, HepG2 viability, primary screen (AID 624349; in the data active = parasite load remaining mostly below about 12%, no sharp cut-off; inactive = mostly above about 10%;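 note: 100% = mean of DMSO negative control wells on the same plate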); conditions: P. berghei liver stage in HepG2, luciferase luminescence, concentration not given here; parasite load remaining: stronger effect = lower value; viability: measured here: HepG2 viability without parasites
[2] = Wnt pathway potentiators raising nuclear beta-catenin – imaging, WNT3A-conditioned medium, mouse C2C12, NPC library, primary screen (AID 1117326; in the data active = nuclear beta-catenin stimulation mostly above about 4.2%, no sharp cut-off; inactive = mostly below about 10%; note: reference of the scale not given here); conditions: stronger effect = higher value
[3] = stimulators of insulin release from INS-1E, primary screen, cell-based, 5 mM glucose, NPC library (AID 1117329;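 active = compound raises insulin release from rat beta cells at 5 mM glucose, no numeric limit stated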; note: reference of the scale not given here); conditions: rat INS-1E insulin secretion, at 10 µM, stronger effect = higher value
[4] = growth inhibition of GSK3B-pretreated HCT116 cells – cell-based, CellTiter-Glo, 0.2 to 20 µM (AID 1117336;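 active = compounds lowering colon cancer cell viability after pretreatment blocking the GSK3B kinase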); conditions: HCT116 viability after GSK3B inhibitor, at 20 µM, stronger effect = higher value
[5] = inhibition of endothelial tube formation, primary screen, imaging, VEGF stimulated, CD31 staining, tube area, NPC library (AID 1117340;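 active = compound that reduces growth-factor-driven endothelial tube area in a mixed cell culture, no cutoff stated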); conditions: VEGF-stimulated ADSC/ECFC co-culture, at 10 µM, stronger effect = higher value
[6] = GLP1 release stimulators, primary, NCI-H716, NPC library (AID 1117341;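 active = compound raises GLP1 secretion from the human gut endocrine cells, with no numeric limit stated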; note: reference of the scale not given here); conditions: NCI-H716 cells, at 10 µM, stronger effect = higher value
[7] = HCT116 colon cancer cell growth inhibition, primary screen, CellTiter-Glo luminescence, NPC library (AID 1117342;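 active = compounds that lower survival of HCT116 colon cancer cells in the luminescence readout, no numeric limit stated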); conditions: at 20 µM (top of the series)
[8] = reduced SW480 viability measured with CellTiter-Glo, NPC library, primary (AID 1117343;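 active = compounds that lower viability of the colon cancer cells in the luminescence readout, with no numeric limit stated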); conditions: CellTiter-Glo luminescence; at 20 µM (top of the series) unless noted
[9] = NPC library primary testing for decreased DLD-1 cell viability via CellTiter-Glo (AID 1117346;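 active = compounds that lower survival of DLD-1 colon cancer cells in the luminescence readout, no cutoff given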); conditions: DLD-1 viability, CellTiter-Glo luminescence; at 20 µM (top of the series)
[10] = viability loss with induced miR-34 in A549 – imaging, A549 dox-inducible miR-34, nuclei and caspase counts, primary screen (AID 1347080;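 active = compounds whose cell count with miR-34 switched on is under 0.7 times the count with it off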); conditions: A549 miR-34 inducible, Hoechst nuclei count, 48 h
[11] = MELAS cybrid and Rieske KO viability enhancers – cell-based, MELAS cybrids, Rieske KO mouse fibroblasts, CellTiter-Glo, primary screen (AID 1508586); conditions: low glucose;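 note: z relative to plate mean and SD of compound and empty wells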
[12] = galactose survival enhancers in mitochondrial complex I cybrids – cell-based, galactose medium, ATP luminescence, primary screen (AID 1645843;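 active = z-score of at least 1.8 in each of two replicates, scored against plate mean and spread of sample wells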;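 note: positive z means more ATP and so rescue of galactose-driven cybrid death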); conditions: complex I mutant cybrid cells, 72 h, stronger effect = higher value
[13] = stronger effect = lower value, cell number ratio, induced over uninduced
[14] = measured here: relative caspase fold change +Dox/-Dox
[15] = measured here: total cells with miR-34 induction, stronger effect = lower value
[16] = measured here: total cells without miR-34 induction
[17] = MELAS cybrid survival, CellTiter-Glo 48 h, stronger effect = higher value
[18] = Rieske KO mouse fibroblast survival, CellTiter-Glo 72 h

Compound | parasite load remaining [1] | viability [1] | nuclear beta-catenin stimulation ([2]; at 10 µM) | nuclear beta-catenin stimulation ([2]; stimulation, at 2 µM) | insulin secretion stimulation [3] | viability decrease [4] | tube area decrease [5] | GLP1 secretion stimulation [6] | inhibition of viability [7] | viability decrease (inhibition) [8] | viability decrease (inhibition) [9] | fold change [10, 13] | fold change [10, 14] | cell count [10, 15] | cell count [10, 16] | z-score [11, 17] | z-score [11, 18] | z-score [12]
CCN(CC)C(=O)/C(C#N)=C/c1cc(O)c(O)c([N+](=O)[O-])c1 | 40.1% (inactive) | 102% | -0.4% (inactive) | 1.2% | 1.5% (inactive) | 36% (inactive) | 61.4% (active) | 0% (inactive) | 29.2% (inactive) | 92.4% (active) | 35.8% (inactive) | 0.873 (inactive) | 0.914 | 10100 | 11500 | -0.387 (inactive) and -1.06 (inactive) | -0.365 and -0.513 | 0.125 (inactive)
CCOC(=O)/C=C(C)/C=C/C=C(C)/C=C/c1c(C)cc(OC)c(C)c1C | 13.4% (inactive) | 74% | -2.1% (inactive) | -0.4% | 2.6% (inactive) | 62.2% (active) | 3.9% (inactive) | -2.9% (inactive) | 59.4% (active) | 60.3% (active) | 25.3% (inactive) | 0.857 (inactive) | 1 | 9250 | 10800 | 0.196 (inactive) and -0.0105 (inactive) | 0.164 and -0.496 | -1.38 (inactive)
O=c1[nH]c2ccccc2n1CCCN1CCN(C(c2ccccc2)c2ccccc2)CC1 | 29.6% (inactive) | 106% | 2.7% (inactive) | 2% | 1.95% (inactive) | 72% (active) | 20.5% (inactive) | 1.4% (inactive) | 76.3% (active) | 110% (active) | 78.8% (active) | 0.906 (inactive) | 1.22 | 8130 | 8980 | -0.355 (inactive) | -0.351 | -1.56 (inactive)
C=C1C[C@H]2[C@@H]3C=C(C)C4=CC(=O)CC[C@]4(C)[C@H]3CC[C@]2(C)[C@@]1(OC(C)=O)C(C)=O | 14.5% (inactive) | 66% | -0.2% (inactive) | 0.8% | 0.5% (inactive) | 37.4% (inactive) | -17.7% (inactive) | -1.4% (inactive) | 62% (active) | 61.1% (active) | 53.6% (active) | 0.868 (inactive) | 1.42 | 5790 | 6660 | 0.533 (inactive) and 0.334 (inactive) | 0.392 and 1.14 | -0.29 (inactive)
CCOc1ccccc1OCCN[C@H](C)Cc1ccc(OC)c(S(N)(=O)=O)c1 | 30.6% (inactive) | 71% | 0.2% (inactive) | 3% | 1.6% (inactive) | 4.2% (inactive) | -2.4% (inactive) | 2.3% (inactive) | 4.1% (inactive) | 6.6% (inactive) | 5.8% (inactive) | 0.868 (inactive) | 1.51 | 9140 | 10500 | -0.622 (inactive) | -1.24 | -0.32 (inactive)
O=C(NCC1CN(c2ccc(N3CCOCC3=O)cc2)C(=O)O1)c1ccc(Cl)s1 (stereo unspecified) |  |  | 1.8% (inactive) | -0.7% | 0.5% (inactive) | 55.9% (active) | -0.6% (inactive) | -0.6% (inactive) | 51.2% (active) | -16% (inactive) | 9.9% (inactive) | 0.99 (inactive) | 0.417 | 7630 | 7700 | -0.316 (inactive) | -0.0771 | 
CC(C=CC=C(C)C=CC1=C(C)CCCC1(C)C)=CC=CC=C(C)C=CC=C(C)C=CC1=C(C)CCCC1(C)C |  |  | 1.5% (inactive) | 1.5% | 3.2% (inactive) | -39.2% (inactive) | 5.4% (inactive) | 5.7% (inactive) | 1.37% (inactive) | 19.1% (inactive) | 3.2% (inactive) | 0.877 (inactive) | 0.984 | 7760 | 8840 | -0.304 (inactive) | 0.553 | 
CC1=C(C(=O)OC(C)C)C(c2cccc([N+](=O)[O-])c2)C(C(=O)OC2CN(C(c3ccccc3)c3ccccc3)C2)=C(N)N1 (stereo unspecified) |  |  | -2% (inactive) | 2.2% | 5.2% (inactive) | 111% (active) | 109% (active) | 40.3% (active) | 113% (active) | 133% (active) | 102% (active) | 0.933 (inactive) | 0.636 | 7560 | 8100 | -0.296 (inactive) | -0.252 | 
Nc1c(CC(=O)O)cccc1C(=O)c1ccc(Br)cc1 |  |  | -0.1% (inactive) | 0.4% | 1.4% (inactive) | 52.4% (active) | -4.7% (inactive) | 0.3% (inactive) | -13.5% (inactive) | 37.9% (inactive) | 82.5% (active) | 0.937 (inactive) | 1.05 | 8540 | 9120 | -0.257 (inactive) | -0.191 | 
O=P(O)(O)OC(CO)CO |  |  | 0.1% (inactive) | 0.7% | 1.2% (inactive) | 3.9% (inactive) | 14.1% (inactive) | -1.6% (inactive) | -0.7% (inactive) | -2% (inactive) | -3.3% (inactive) | 0.854 (inactive) | 0.424 | 8550 | 10000 | 0.561 (inactive) | -0.261 | 0.385 (inactive)
